Where “and” joins values, the source holds several entries; their conditions need not be identical. Equal values may be shown once. For some assays here: Measured potencies and affinities stand elsewhere. Calls of active or inactive are those of the source.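 The calls were made as follows, unless noted: active = dose-response curve with midpoint inside the tested range, moderate steepness, significant amplitude and little compound fluorescence or bead-attachment interference; inactive = the rest.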
What was measured:
[1] = biological target: Cell division control protein 42 homolog (Homo sapiens) (UniProt P60953); test: inhibition of fluorescent GTP binding to constitutively active Cdc42 – biochemical, multiplex bead flow cytometry, Bodipy-FL-GTP, dose response (AID 1333;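 active = fitted half-maximal concentration within the tested dose range, moderate curve steepness, a statistically real signal drop, and little compound fluorescence or tag-binding interference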); settings: bead-based flow cytometry; series mostly up to 100 µM
[2] = biological target: Cell division control protein 42 homolog (Homo sapiens) (UniProt P60953); test: inhibition of fluorescent GTP binding to wildtype Cdc42 – biochemical, multiplex bead flow cytometry, Bodipy-FL-GTP, dose response (AID 1334;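 active = fitted half-maximal concentration within the tested range, moderate curve steepness, significant signal drop, and little compound fluorescence or bead-linkage interference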); settings: bead-based flow cytometry, Bodipy-FL-GTP binding to GST-Cdc42; at 100 µM (top of the series) unless noted
[3] = biological target: Ras-related C3 botulinum toxin substrate 1 (Homo sapiens) (UniProt P63000); test: inhibition of wildtype Rac1 nucleotide loading – biochemical, multiplex bead flow cytometry, dose response (AID 1340;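 active = dose curve with midpoint inside tested range, moderate steepness, plateau gap beyond fit error, low compound glow and bead-link interference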); settings: GST-Rac1 beads, Bodipy-FL-GTP binding; at 100 µM (top of the series) unless noted
[4] = biological target: GTPase HRas (Homo sapiens) (UniProt P01112); test: Ras wt fluorescent GTP loading blockade – biochemical, wildtype, multiplex bead flow cytometry, dose response (AID 1335;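 active = fitted half-maximal concentration within 10 nM to 100 µM, steepness 0.5 to 2, significant signal drop, low assay interference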); settings: bead-based flow cytometry, Bodipy-GTP binding to GST-Ras; at 100 µM (top of the series) unless noted
[5] = test system: Ras-related protein Rab-7a (dog), GTP binding; test: blockers of fluorescent GTP binding to Rab7 – biochemical, wildtype, multiplex bead flow cytometry, dose response (AID 1336; call rule not given here); settings: bead-based flow cytometry; series mostly up to 100 µM
[6] = biological target: GTPase HRas (Homo sapiens) (UniProt P01112); test: blockade of GTP loading onto mutant Ras – biochemical, activated mutant, multiplex bead flow cytometry, dose response (AID 1341); settings: bead-based flow cytometry, Bodipy-FL-GTP binding; series mostly up to 100 µM;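 also: GST-tagged constitutively activated Ras mutant immobilized on beads and multiplexed with other GTPases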
[7] = hit retest on RPL19A-GFP reporter strain – cell-based, S. cerevisiae, flow cytometry, cherry picks, mother/daughter gates, confirmation (AID 2270;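 active = GFP response below 50% of the DMSO control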); settings: 3 h, at 10 µM, stronger effect = lower value, 100 = same GFP as DMSO wells
[8] = yeast TOR pathway reporter LAP4-GFP change – cell-based, cherry picks, flow cytometry, mother/daughter gates, confirmation (AID 2271;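 active = GFP response above 150% of the DMSO control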;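 also: ratio of sample to DMSO plate mean so 100% equals DMSO level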); settings: S. cerevisiae LAP4-GFP strain, 3 h, at 10 µM, stronger effect = higher value, 100 means same as DMSO control
[9] = TOR pathway reporter MEP2-GFP, retest of hits – S. cerevisiae, flow cytometry GFP, cherry picks, confirmation (AID 2272;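 active = GFP response above 150% of the DMSO control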;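 also: ratio of well signal to plate DMSO mean so 100% equals DMSO level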); settings: S. cerevisiae MEP2-GFP strain, 3 h, at 10 µM, stronger effect = higher value
[10] = yeast AGP1-GFP fluorescence change, single-dose – cell-based, flow cytometry, S. cerevisiae, cherry picks, confirmation (AID 2273;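 active = GFP response above 150% of the DMSO level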;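 also: median GFP channel fluorescence over the whole cell population gate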); settings: S. cerevisiae AGP1-GFP strain, 3 h, at 10 µM
[11] = TOR pathway CIT2 reporter hit retest – S. cerevisiae, GFP fusion, cherry picks, mother/daughter gates, confirmation (AID 2274;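 active = GFP response above 150% of the DMSO level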); settings: S. cerevisiae CIT2-GFP strain, flow cytometry, 3 h, at 10 µM, stronger effect = higher value
[12] = measured here: daughter cell gate
[13] = measured here: mother cell gate
[14] = measured here: daughter cell gate response
[15] = measured here: mother cell gate response

Cell division control protein 42 homolog (Homo sapiens), sequence (P60953 whole entry, looked up): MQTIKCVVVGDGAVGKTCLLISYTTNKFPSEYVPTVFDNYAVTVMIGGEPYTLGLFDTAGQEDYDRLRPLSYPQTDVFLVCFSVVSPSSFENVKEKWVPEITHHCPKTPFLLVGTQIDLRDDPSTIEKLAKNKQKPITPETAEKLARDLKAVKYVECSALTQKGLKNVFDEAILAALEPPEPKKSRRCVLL
GTPase HRas (Homo sapiens), sequence (P01112 whole entry, looked up): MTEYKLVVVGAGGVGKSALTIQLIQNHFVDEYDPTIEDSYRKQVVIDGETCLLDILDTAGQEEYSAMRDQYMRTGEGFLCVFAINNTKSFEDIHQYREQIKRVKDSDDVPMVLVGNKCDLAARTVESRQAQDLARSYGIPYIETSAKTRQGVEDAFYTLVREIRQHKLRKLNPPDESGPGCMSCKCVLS

## Cc1cc(C(=O)O)sc1CNCc1ccccc1Cl
[1]
  outcome: inactive
[2]
  fluorescence, percent of control (lower = inhibition): 60.4%
[3]
  GTP binding signal, raw median fluorescence (lower = inhibition) (MCF (arbitrary fluorescence units)): 33.9

## COc1cc(SC#N)ccc1N=Cc1c(C)[nH]n(-c2ccc(C)c(C)c2)c1=O
[1]
  outcome: inactive
[2]
  fluorescence, percent of control (lower = inhibition): 44.7%
[4]
  GTP binding, percent of control: 83%
[5]
  outcome: inactive
[6]
  outcome: inactive

## Cc1cc(NC(=O)CSc2nc(-c3ccccc3)c(C#N)c(=O)[nH]2)no1
[1]
  outcome: inactive
[2]
  fluorescence, percent of control (lower = inhibition): 45.4%
[5]
  outcome: inactive

## O=C1/C(=C\c2cccnc2)Sc2ccccc21
[1]
  outcome: inactive
[2]
  fluorescence, percent of control (lower = inhibition): 29.1%
[4]
  GTP binding, percent of control: 62.4%
[5]
  outcome: inactive
[6]
  outcome: inactive

## CCS(=O)(=O)N1N=C(c2cccc(NS(C)(=O)=O)c2)CC1c1ccc(C)cc1 (stereo not drawn)
[1]
  outcome: inactive
[5]
  outcome: inactive
[3]
  GTP binding signal, raw median fluorescence (lower = inhibition) (MCF (arbitrary fluorescence units)): 230
[6]
  outcome: inactive
[7]
  GFP response vs DMSO: 100% (inactive)
[7]; [12]
  GFP response vs DMSO: 99.1%
[7]; [13]
  GFP response vs DMSO: 101%
[8]
  GFP response relative to DMSO: 101% (inactive)
[8]; [14]
  GFP response relative to DMSO: 97.5%
[8]; [15]
  GFP response relative to DMSO: 100%
[9]
  GFP response vs DMSO: 116% (inactive)
[10]
  GFP response, % of DMSO: 104% (inactive)
[11]
  GFP response, % of DMSO: 108% (inactive)
[11]; [12]
  GFP response, % of DMSO: 105%
[11]; [13]
  GFP response, % of DMSO: 108%

## Cc1cccc(-n2nc(CC#N)c(C#N)c2N)c1
[1]
  outcome: inactive
[2]
  fluorescence, percent of control (lower = inhibition): 33.5%
[4]
  GTP binding, percent of control: 74.8%
[5]
  outcome: inactive
[6]
  outcome: inactive

## Cc1cc(C(=O)Oc2ccccc2C(=O)O)c(C)o1
[1]
  outcome: inactive
[2]
  fluorescence, percent of control (lower = inhibition): 61.1%
[6]
  outcome: inactive

## COc1cc(/C=N/Nc2nnc3c(n2)[nH]c2ccccc23)ccc1O
[1]
  outcome: inactive
[2]
  fluorescence, percent of control (lower = inhibition): 33.9%
[4]
  GTP binding, percent of control: 79.1%
[5]
  outcome: inactive
[6]
  outcome: inactive

## COc1cc(/C=N\NC(=O)c2sc(N)nc2C)cc(OC)c1OC
[1]
  outcome: inactive
[2]
  fluorescence, percent of control (lower = inhibition): 39.4%
[4]
  GTP binding, percent of control: 51.7%
[5]
  outcome: inactive
[6]
  outcome: inactive

## NS(=O)(=O)c1ccc(N2N=C(c3ccccc3)CC2c2ccccc2)cc1 (stereo not drawn)
[1]
  outcome: inactive
[4]
  GTP binding, percent of control: 68% and 97.6%
[5]
  outcome: inactive
[3]
  GTP binding signal, raw median fluorescence (lower = inhibition) (MCF (arbitrary fluorescence units)): 223 and 99.4
[6]
  outcome: inactive

## CCN1C(c2ccccc2)=C(c2ccccc2)S/C1=C/C=C1\SC(=S)N(C)C1=O
[1]
  outcome: inactive
[2]
  fluorescence, percent of control (lower = inhibition): 41.8%
[5]
  outcome: inactive
[3]
  GTP binding signal, raw median fluorescence (lower = inhibition) (MCF (arbitrary fluorescence units)): 167
[6]
  outcome: inactive

## O=C(O)c1ccc(COc2ccccc2Cl)o1
[1]
  outcome: inactive
[2]
  fluorescence, percent of control (lower = inhibition): 73.5%
[4]
  GTP binding, percent of control: 96.7%
[5]
  outcome: inactive
[6]
  outcome: inactive

## CCCS(=O)(=O)c1nnnn1-c1cccc(OC)c1
[1]
  outcome: inactive
[4]
  GTP binding, percent of control: 71.2%
[5]
  outcome: inactive
[3]
  GTP binding signal, raw median fluorescence (lower = inhibition) (MCF (arbitrary fluorescence units)): 230
[6]
  outcome: inactive
[7]
  GFP response vs DMSO: 87.7% (inactive)
[7]; [12]
  GFP response vs DMSO: 84.6%
[7]; [13]
  GFP response vs DMSO: 83.9%
[8]
  GFP response relative to DMSO: 176% (active)
[8]; [14]
  GFP response relative to DMSO: 154%
[8]; [15]
  GFP response relative to DMSO: 178%
[9]
  GFP response vs DMSO: 119% (inactive)
[10]
  GFP response, % of DMSO: 106% (inactive)
[11]
  GFP response, % of DMSO: 74.8% (inactive)
[11]; [12]
  GFP response, % of DMSO: 74.6%
[11]; [13]
  GFP response, % of DMSO: 65.8%

## S=C(Nc1ccc(Oc2ccccc2)cc1)NC1CCCCC1
[1]
  outcome: inactive
[4]
  GTP binding, percent of control: 62.2%
[5]
  outcome: inactive
[3]
  GTP binding signal, raw median fluorescence (lower = inhibition) (MCF (arbitrary fluorescence units)): 205
[6]
  outcome: inactive

## O=C(NNC(=S)NCc1ccc(Cl)cc1)c1ccc(Br)o1
[1]
  outcome: inactive
[2]
  fluorescence, percent of control (lower = inhibition): 28.8%
[4]
  GTP binding, percent of control: 74.4%
[5]
  outcome: inactive
[6]
  outcome: inactive

## O=C(O)c1ccccc1Oc1ccccc1
[1]
  outcome: inactive
[2]
  fluorescence, percent of control (lower = inhibition): 83.7%
[4]
  GTP binding, percent of control: 100%
[3]
  GTP binding signal, raw median fluorescence (lower = inhibition) (MCF (arbitrary fluorescence units)): 65
[6]
  outcome: inactive

## CC(C)Oc1ccc(/C=N/NC(=O)c2ccc(N(Cc3ccccc3)S(C)(=O)=O)cc2)cc1
[1]
  outcome: inactive
[2]
  fluorescence, percent of control (lower = inhibition): 43.8%
[4]
  GTP binding, percent of control: 57.5%
[5]
  outcome: inactive
[6]
  outcome: inactive

## O=C(O)c1ccccc1NCc1ccccc1Cl
[1]
  outcome: inactive
[2]
  fluorescence, percent of control (lower = inhibition): 65.3%
[4]
  GTP binding, percent of control: 88.6%
[5]
  outcome: inactive
[6]
  outcome: inactive

## O=C(O)c1cn(CCOc2ccccc2)c2ccccc12
[1]
  outcome: inactive
[2]
  fluorescence, percent of control (lower = inhibition): 76.5%
[4]
  GTP binding, percent of control: 92.7%
[5]
  outcome: inactive
[6]
  outcome: inactive

## Cc1cc(C(=O)Cn2nc(C(=O)O)c3ccccc3c2=O)c(C)n1-c1ccc(OC(F)F)cc1
[2]
  fluorescence, percent of control (lower = inhibition): 28.1%
[4]
  GTP binding, percent of control: 75.5%
[5]
  outcome: inactive
[6]
  outcome: inactive

## O=S(=O)(c1cccc(-c2nnc(SCc3ccc(Cl)cc3)o2)c1)N1CCCCC1
[3]
  GTP binding signal, raw median fluorescence (lower = inhibition) (MCF (arbitrary fluorescence units)): 182

## Cc1cccc(N=Cc2[nH]c3ccc(Br)c(Cl)c3c2O)c1
[3]
  GTP binding signal, raw median fluorescence (lower = inhibition) (MCF (arbitrary fluorescence units)): 240

## CS(=O)(=O)c1ccc(C(=O)OCC(=O)NC(=O)C2CCCCC2)cc1[N+](=O)[O-]
[4]
  GTP binding, percent of control: 76.2%
[5]
  outcome: inactive
[3]
  GTP binding signal, raw median fluorescence (lower = inhibition) (MCF (arbitrary fluorescence units)): 200
[6]
  outcome: inactive

## CC(C)C(NCc1c(Cl)cccc1Cl)C(=O)O (stereo not drawn)
[4]
  GTP binding, percent of control: 81.2%
[6]
  outcome: inactive

## CC(=O)Oc1ccc2c(c1)Oc1cc(OC(C)=O)ccc1C21OC(=O)c2ccccc21
[3]
  GTP binding signal, raw median fluorescence (lower = inhibition) (MCF (arbitrary fluorescence units)): 720

## O=C(/C=C/c1ccco1)Nc1ccc(-c2nc3ccccc3[nH]2)cc1
[3]
  GTP binding signal, raw median fluorescence (lower = inhibition) (MCF (arbitrary fluorescence units)): 273

## COC(=O)c1cccnc1SCCc1ccccc1
[4]
  GTP binding, percent of control: 125%
[3]
  GTP binding signal, raw median fluorescence (lower = inhibition) (MCF (arbitrary fluorescence units)): 72.5
[6]
  outcome: inactive

## Cc1cn2c(nc(=O)c3cccnc32)s1
[3]
  GTP binding signal, raw median fluorescence (lower = inhibition) (MCF (arbitrary fluorescence units)): 126

## CC1CCN(c2ncccc2C(=O)O)CC1
[3]
  GTP binding signal, raw median fluorescence (lower = inhibition) (MCF (arbitrary fluorescence units)): 407

## CCN(CC)c1ccc(/C=C(\C#N)C(=O)c2ccc(Br)cc2)cc1
[3]
  GTP binding signal, raw median fluorescence (lower = inhibition) (MCF (arbitrary fluorescence units)): 0

## CCOc1ccc(/C=C2\SC(N3CCc4ccccc4C3)=NC2=O)cc1
[4]
  GTP binding, percent of control: 59.8%
[6]
  outcome: inactive

## O=C(NCc1cccs1)c1cccnc1C(=O)O
[4]
  GTP binding, percent of control: 84.2%
[5]
  outcome: inactive
[3]
  GTP binding signal, raw median fluorescence (lower = inhibition) (MCF (arbitrary fluorescence units)): 0
[6]
  outcome: inactive

## Cc1cccc2cc(CN(Cc3cccs3)C(c3nnnn3C3CCCC3)C(C)C)c(=O)[nH]c12 (stereo not drawn)
[4]
  GTP binding, percent of control: 60.6%
[5]
  outcome: inactive
[3]
  GTP binding signal, raw median fluorescence (lower = inhibition) (MCF (arbitrary fluorescence units)): 207
[6]
  outcome: inactive

## Cc1ccc(C)c(OCCn2cc(C(=O)O)c3ccccc32)c1
[2]
  fluorescence, percent of control (lower = inhibition): 47.5%
[4]
  GTP binding, percent of control: 91.6%
[5]
  outcome: inactive
[3]
  GTP binding signal, raw median fluorescence (lower = inhibition) (MCF (arbitrary fluorescence units)): 304
[6]
  outcome: inactive

## Cc1ccc(-n2c(-c3cnccn3)n[nH]c2=S)c(Br)c1
[2]
  fluorescence, percent of control (lower = inhibition): 23.2%
[4]
  GTP binding, percent of control: 60.1%
[5]
  outcome: inactive
[3]
  GTP binding signal, raw median fluorescence (lower = inhibition) (MCF (arbitrary fluorescence units)): 190
[6]
  outcome: inactive

## COc1ccc(C2CC(c3ccccc3)=NN2c2ccc(S(N)(=O)=O)cc2)cc1 (stereo not drawn)
[4]
  GTP binding, percent of control: 84.1%
[5]
  outcome: inactive
[3]
  GTP binding signal, raw median fluorescence (lower = inhibition) (MCF (arbitrary fluorescence units)): 260 and 239
[6]
  outcome: inactive

## CCOC(=O)c1cc([N+](=O)[O-])c([N+](=O)[O-])cc1NC(C)=O
[4]
  GTP binding, percent of control: 75%
[5]
  outcome: inactive
[3]
  GTP binding signal, raw median fluorescence (lower = inhibition) (MCF (arbitrary fluorescence units)): 241
[6]
  outcome: inactive
